According to PubChem BioAssay AID720597 (Broad Institute, 2013):
Measured potencies and affinities stand elsewhere.

Target: NAD-dependent protein deacylase sirtuin-5, mitochondrial (Homo sapiens) (UniProt Q9NXA8)
Experiment: SIRT5 deacylase inhibitors, dose response, biochemical, fluorescence imaging, cherry-pick, set 6 (AID 720597);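 note: lower AMC signal can also come from blocking the trypsin step; 0% = median of neutral control wells and -100% = median of positive control wells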
Details: Purified SirT5, succinyl-peptide-AMC/trypsin fluorescence; series mostly up to 15 µM; activity change, negative = inhibition: at the top concentration;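 active = fitted half-maximal dose no more than twice the top valid tested dose, for compounds that lower signal; inconclusive = fit invalid, or curve flat with activity between -70 and -30; inactive = potency past limit, curve flat within ±30, or signal increasing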

NAD-dependent protein deacylase sirtuin-5, mitochondrial (Homo sapiens), sequence (Q9NXA8 whole entry, looked up): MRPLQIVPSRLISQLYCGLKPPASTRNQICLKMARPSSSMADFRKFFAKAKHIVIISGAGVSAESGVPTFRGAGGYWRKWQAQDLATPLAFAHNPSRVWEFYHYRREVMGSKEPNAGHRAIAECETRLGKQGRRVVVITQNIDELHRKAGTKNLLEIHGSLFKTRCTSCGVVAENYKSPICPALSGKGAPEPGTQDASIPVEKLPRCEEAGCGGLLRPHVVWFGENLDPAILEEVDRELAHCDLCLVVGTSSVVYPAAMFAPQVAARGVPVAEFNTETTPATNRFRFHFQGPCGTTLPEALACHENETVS

Activity change, negative = inhibition, inactive:
COc1ccccc1-c1ccc([C@@H]2[C@@H]3CN(S(=O)(=O)c4ccc(-c5ccccc5)cc4)C[C@H]2N3)cc1 29.3%
CC(C)NC(=O)Nc1ccc2c(c1)C(=O)N([C@H](C)CO)C[C@H](C)[C@@H](CN(C)Cc1ccc(Cl)c(Cl)c1)O2 7.9%
O=C(C1CCCC1)N1CC2(C1)[C@H](c1ccccc1)[C@@H](CO)N2Cc1ccc(Cl)cc1 -8.55%
C[C@@H]1CN([C@H](C)CO)S(=O)(=O)c2ccc(/C=C/c3ccccc3)cc2O[C@@H]1CN(C)Cc1ccccc1 5.76%
O=C(CN1CCOCC1)N1CC[C@H]2[C@H](CO)Nc3ccc(-c4ccc(F)cc4)cc3[C@H]21 -8.05%
Cc1noc(C)c1S(=O)(=O)Nc1ccc2c(c1)CC(=O)N([C@H](C)CO)C[C@H](C)[C@@H](CN(C)Cc1ccc(C(=O)O)cc1)O2 -11.7%
C[C@H]1CN([C@@H](C)CO)C(=O)c2c(c3ccccc3n2C)-c2ccccc2CO[C@H]1CN(C)S(=O)(=O)c1ccc(F)cc1 -7.94%
C[C@@H]1CN([C@H](C)CO)C(=O)c2c(c3ccccc3n2C)-c2ccccc2CO[C@H]1CN(C)S(=O)(=O)c1ccc(C(F)(F)F)cc1 -8.07%
C[C@H]1CN([C@@H](C)CO)S(=O)(=O)c2ccc(/C=C/c3ccccc3)cc2O[C@@H]1CN(C)Cc1ccccc1 28.7%
C[C@@H]1CN([C@@H](C)CO)C(=O)c2c(c3ccccc3n2C)-c2ccccc2CO[C@@H]1CN(C)Cc1cccc2c1OCCCO2 -11.8%
O=C(c1cccnc1)N1CCCCN2[C@H](CO)[C@@H](c3ccc(C#Cc4ccccn4)cc3)[C@@H]2C1 -14.5%
O=C(NCC[C@@H]1CC[C@H](NS(=O)(=O)c2cccc(F)c2)[C@@H](CO)O1)C1CCOCC1 15.4%
C[C@@H]1CN([C@H](C)CO)S(=O)(=O)c2ccc(C#C[C@@H](C)O)cc2O[C@@H]1CN(C)Cc1ccc(-c2ccccc2)cc1 11.5%
CO[C@H]1CN(C)C(=O)c2cc(NC(C)=O)ccc2OC[C@H](C)N(S(=O)(=O)c2cn(C)cn2)C[C@H]1C 4.67%
COc1ccc(S(=O)(=O)Nc2ccc3c(c2)C(=O)N([C@@H](C)CO)C[C@H](C)[C@@H](CN(C)Cc2ccc(C(F)(F)F)cc2)OCCCC[C@H](C)O3)cc1 -3.79%
Cc1ccc(S(=O)(=O)Nc2ccc3c(c2)C(=O)N([C@H](C)CO)C[C@H](C)[C@H](CN(C)Cc2ccc(C(F)(F)F)cc2)OCCCC[C@H](C)O3)cc1 -13.6%
CCCNC(=O)N(C)C[C@H]1Oc2cc(C#CC(C)C)ccc2S(=O)(=O)N([C@H](C)CO)C[C@@H]1C 8.83%
C[C@H](O)C#Cc1ccc2c(c1)O[C@@H](CN(C)Cc1ccc(-c3ccccc3)cc1)[C@@H](C)CN([C@H](C)CO)S2(=O)=O 10.3%
CCCN(C[C@H]1[C@H](c2ccccc2)[C@@H](CO)N1C(C)=O)C(=O)NC(C)C 6.93% [at 16 µM]
CO[C@H]1CN(C)C(=O)c2cc(NC(=O)NC(C)C)ccc2OC[C@@H](C)N(C(=O)CC2CC2)C[C@@H]1C -9.33%
C[C@H](CO)N1C[C@H](C)[C@H](CN(C)S(=O)(=O)c2ccc(F)cc2)Oc2cc(C#Cc3ccc(F)cc3)ccc2S1(=O)=O 38.2%
C[C@H]1CN([C@@H](C)CO)C(=O)c2cc(C#Cc3cccc(F)c3)cnc2O[C@@H]1CN(C)CC1CCCC1 -7.58%
C[C@@H]1CN([C@@H](C)CO)S(=O)(=O)c2ccc(/C=C/c3ccccc3)cc2O[C@H]1CN(C)C(=O)c1ccc2c(c1)OCO2 -8.88%
COc1ccccc1S(=O)(=O)N(C)C[C@@H]1Oc2cc(C#CCC(C)C)ccc2S(=O)(=O)N([C@H](C)CO)C[C@H]1C -1.72%
C[C@H](CO)N1C[C@H](C)[C@H](CN(C)Cc2ccc(C(F)(F)F)cc2)Oc2ccc(NS(C)(=O)=O)cc2C1=O 17%
C[C@@H]1CN([C@@H](C)CO)S(=O)(=O)c2ccc(C#CC3CC3)cc2O[C@H]1CN(C)Cc1ccccc1F -14.8%
Cc1ccc(S(=O)(=O)Nc2ccc3c(c2)C(=O)N([C@@H](C)CO)C[C@H](C)[C@@H](CN(C)S(=O)(=O)c2ccc(F)cc2)OCCCC[C@@H](C)O3)cc1 -1.33%
C[C@H](CO)N1C[C@H](C)[C@H](CN(C)C(=O)c2ccc3c(c2)OCO3)Oc2cc(/C=C/c3ccccc3)ccc2S1(=O)=O -4.94%
